Assay outcomes as filed in PubChem.
Rows were chosen to be rich in hits. Some 1.9% of all compounds tested hit in one or more screens of this group.
RXFP1 ag = qHTS Assay for Agonists of the Relaxin Receptor RXFP1; Relaxin receptor 1 (Homo sapiens), Q9HBX9; AID 2676, 2010; Potency, µM (series often up to 57.5 µM), hits mostly activators; hit rate 0.3% among 370,000; HEK293T-RXFP1 cAMP TR-FRET, 30 min; response scale: percent of porcine relaxin response, buffer zero; further: nearly all actives have a fitted effect of over 60% in size
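Agonist response is measured as cAMP accumulation in an RXFP1-transfected HEK293T line under PDE4 inhibition. Values are scaled between buffer-only and 29 nM porcine relaxin, and EC50s come from standard Hill equation fits.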
IL2 activator = qHTS of IL-2 Activators; IL-2 activation reporter assay, cell-based qHTS; stimulated with anti-CD3/CD4/CD28 beads; in transgenic mouse T cells; activation, % (series mostly up to about 46 µM); hit rate 0.065% among 360,000; in the data active means activation above about 50%; inconclusive means mostly about 30% to 49%
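First, unstimulated transgenic mouse T cells were exposed to compound for 60 min. Next, anti-CD3/anti-CD4-coated beads with anti-CD28 were added. Finally, after 18 h at 37 degrees C, EGFP and DsRed were imaged.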
NPSR antag = qHTS Assay for Antagonists of the Neuropeptide S Receptor: cAMP Signal Transduction. CHO-NPSR cells, cAMP TR-FRET, antagonist mode. Potency, µM (doses to about 38.3 µM), most hits filed as inhibitors. hit rate 1% among 220,000. AID 1461, 2008; further: nearly all actives have a fitted effect of over 50% in size
Target sequence (Q6W5P4 whole entry, looked up): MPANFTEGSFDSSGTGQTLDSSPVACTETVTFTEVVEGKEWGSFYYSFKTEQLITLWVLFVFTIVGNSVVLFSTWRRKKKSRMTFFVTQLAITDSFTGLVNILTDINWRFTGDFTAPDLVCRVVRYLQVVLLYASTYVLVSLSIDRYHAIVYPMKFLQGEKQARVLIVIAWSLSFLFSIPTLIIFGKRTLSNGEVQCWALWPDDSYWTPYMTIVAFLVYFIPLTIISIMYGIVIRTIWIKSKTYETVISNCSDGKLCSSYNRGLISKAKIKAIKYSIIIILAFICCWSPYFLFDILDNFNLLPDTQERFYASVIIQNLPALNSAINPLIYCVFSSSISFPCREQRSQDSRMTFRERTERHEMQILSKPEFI
BRCA1 expr up = qHTS Assay to Identify Small Molecule Activators of BRCA1 Expression; MCF7-BRCA1-FFLuc reporter, luminescence, 48 h; response scale: scaled: vehicle 0%, 10 µM genistein 100%; AID 624202, 2012; Potency, µM (top dose mostly 46.1 µM), hits mostly activators; hit rate 1.1% among 380,000; further: nearly all actives have a fitted effect of over 80% in size
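Activators of BRCA1 expression were detected as increased firefly luciferase luminescence in engineered MCF7 cells after 48 h compound incubation. Signals were scaled to genistein 10 microM as full activation.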
Giardia killer = Small Molecules that selectively kill Giardia lamblia: qHTS | Giardia lamblia trophozoite viability | activity change, % at 7.66 µM, hits read low | AID 540267, 2011 | hit rate 0.15% among 340,000; in the data active means activity change below about -80%; inconclusive means between about -30% and that limit;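 further: parasites exposed to compound for two days anaerobically before the ATP read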
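Luminescence from cellular ATP indicates surviving trophozoites (100 cells/well) following 48 hrs anaerobic compound treatment at 37 deg C; signal develops 15-30 min at room temperature.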
RXFP1 antagonist = qHTS Assay for Antagonists of the Relaxin Receptor RXFP1; activity change, negative = inhibition, % at 57.5 µM; HEK293-RXFP1, relaxin-stimulated cAMP HTRF, 30 min; stronger effect = lower value; AID 1259400, 2018; hit rate 0.59% among 350,000;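 active means activity change of -60% or lower, but not beyond a set lower limit; inconclusive means change between -60% and -40%, or beyond the set limit; inactive means change above -40%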
Of the large screens only hits and unclear results are named; the others gave an inactive call. Unless noted, the call rests on the fitted dose curve; in most records, active means well fitted curve in the direction sought with a large enough effect; inconclusive means small, poorly fitted or top-dose-only effect, or another doubt; inactive means no such curve, though single readings can be large; an effect the other way counts as inactive or inconclusive.

CCOC(=O)c1cc(-c2ccccc2)sc1NC(=O)CN1C(=O)c2ccccc2C1=O	none (no result: RXFP1 ag, NPSR antag)
CN(C)S(=O)(=O)c1ccc(C(=O)NCCOc2ccc(F)cc2)cc1	BRCA1 expr up 11.2µM
CCOC(=O)c1cc(C(=O)NCc2ccc(Cl)cc2Cl)nn1C	none
Cc1ccc(-n2nc(C(=O)N(C)c3ccccc3Cl)c3c4ccccc4n(C)c3c2=O)cc1	none (no result: IL2 activator, NPSR antag, BRCA1 expr up, Giardia killer)
O=S(=O)(c1ccccc1)N1CCC(c2ccncc2)CC1	RXFP1 antagonist -106 (no result: IL2 activator, NPSR antag, BRCA1 expr up, Giardia killer)
CCCCN(CCO)c1ncnc2sc(-c3ccccc3)cc12	RXFP1 antagonist -65.5 (no result: NPSR antag)
CN1CCN(C(=S)c2ccc(-c3cccc([N+](=O)[O-])c3)o2)CC1	NPSR antag inconclusive, BRCA1 expr up inconclusive
COc1cc2cc3c(N)c(C(=O)NCc4ccco4)sc3nc2cc1OC	BRCA1 expr up inconclusive
COc1ccc(CNc2nc(-c3ccccc3)nn2C(=O)c2ccc([N+](=O)[O-])cc2)cc1	BRCA1 expr up 11.2µM
CCCC(=O)Oc1c(Sc2ccc(Cl)cc2)c(C)nn1-c1ccccc1	none (no result: IL2 activator, NPSR antag, BRCA1 expr up, Giardia killer)
COc1ccc(-c2nnn(Cc3ccccc3F)n2)cc1	BRCA1 expr up 4µM
CC1CCc2c(C(=O)NCc3ccccn3)csc2C1 (stereo not given)	BRCA1 expr up 11µM
CCC(=O)C1CCCN(C(=O)CCc2nnc(-c3ccc(C(C)=O)s3)o2)C1 (stereo not given)	BRCA1 expr up 12.6µM (no result: NPSR antag)
CCOC(=O)c1sc(N)c(C(=O)Nc2ccccc2)c1C	BRCA1 expr up 12.6µM
CCOc1ccc(-c2csc(C3COc4ccccc4O3)n2)cc1 (stereo not given)	BRCA1 expr up 10µM (no result: RXFP1 ag, NPSR antag)
COc1ccc(NC(=O)Cn2ccn(-c3ccc(F)c(F)c3)c(=O)c2=O)cc1Cl	none (no result: IL2 activator, NPSR antag, BRCA1 expr up, Giardia killer)
CCCCCCCCCCOCC(O)CN (stereo not given)	none (no result: RXFP1 ag, IL2 activator, NPSR antag, BRCA1 expr up, Giardia killer)
O=C(CN1C(=O)C2C3C=CC(C3)C2C1=O)Nc1ccc2c(c1)OCCO2 (stereo not given)	BRCA1 expr up 13µM
O=C(Nc1ccc(N2CCN(C(=O)c3cccs3)CC2)cc1)c1ccc(F)cc1	RXFP1 antagonist -66 (no result: NPSR antag)
CN(C)c1ccc(/C=C/c2ccc3ccccc3[n+]2C)cc1	NPSR antag 3.2µM, RXFP1 antagonist -92
CCN1C(=O)C(=O)N(CC(=O)c2cc(C)n(C3CC3)c2C)C1=O	BRCA1 expr up inconclusive (no result: NPSR antag)
COc1cccc(C(=O)NNC(=O)C(=O)Nc2cccc(Cl)c2C)c1	RXFP1 antagonist -70 (no result: NPSR antag)
CCN(CC)c1c([N+](=O)[O-])c(=O)n(C)c2ccccc12	none
COC(=O)c1ccc(OCC(=O)c2ccc(C)c(C)c2)cc1	BRCA1 expr up inconclusive
CCCCn1c(SCC(=O)c2ccc(OC)c(OC)c2)nc2cc(S(N)(=O)=O)ccc21	RXFP1 antagonist -74.6
O=S(Cc1ccc(Br)cc1)Cc1nnc(SCc2c(Cl)cccc2Cl)n1-c1ccccc1 (stereo not given)	NPSR antag 10µM
Cc1ccc(OCc2cc(C(=O)N3CCN(C)C[C@@H]3c3ccccc3)no2)cc1C	BRCA1 expr up inconclusive (no result: NPSR antag)
CC1CCc2c(C(=O)Nc3ccccn3)csc2C1 (stereo not given)	BRCA1 expr up inconclusive
N/C(Cc1cccs1)=N\OC(=O)COc1ccccc1Cl	BRCA1 expr up 12.6µM
COC(=O)c1ccc(OCC(=O)c2cccc(OC)c2)cc1	BRCA1 expr up 2µM
Cn1c(CS(=O)Cc2c(Cl)cccc2Cl)nnc1SCc1c(Cl)cccc1Cl (stereo not given)	none
O=C(NCc1ccccn1)C1(C(F)(F)F)CC(CCCO)CCCO1 (stereo not given)	none (no result: RXFP1 ag, IL2 activator, NPSR antag, BRCA1 expr up, RXFP1 antagonist)
O=C(O)c1ccc(COc2ccc([N+](=O)[O-])cc2Cl)cc1	BRCA1 expr up 12.6µM (no result: RXFP1 ag, NPSR antag, Giardia killer)
Cc1ccc(C(=O)c2c3ccc(C(F)(F)F)cc3[n+]([O-])n2CCCN)cc1	Giardia killer -89.8 (no result: NPSR antag, RXFP1 antagonist)
CN(C)c1cccc(C(=O)Nc2cccc(S(=O)(=O)NC3=NCCC3)c2)c1	BRCA1 expr up 4µM (no result: NPSR antag)
O=C(Nc1nc2c(Cl)cccc2s1)c1ccc(Br)o1	NPSR antag inconclusive
O=C(NCCCOc1ccc([N+](=O)[O-])cc1Cl)OCc1ccccc1	none (no result: RXFP1 ag, NPSR antag)
COc1ccc2c(=O)c(-c3ccc(OC)c(OC)c3)coc2c1	BRCA1 expr up 11.2µM (no result: RXFP1 antagonist)
CC1CCc2sc(C(=O)NC3CCCCC3)cc2C1 (stereo not given)	BRCA1 expr up 11µM (no result: NPSR antag)
